# From the supplement of paper PMC3334620
# Over roughly 33,000 sequences, “E-score (-0.5 to 0.5)” has its median near -0.036; the highest 2% begin near 0.37. Many of the other results were omitted from the sample, so the highest values are more common in it than they were.
# Target: T1, Yer064c (UniProt P40041)
# T1 sequence: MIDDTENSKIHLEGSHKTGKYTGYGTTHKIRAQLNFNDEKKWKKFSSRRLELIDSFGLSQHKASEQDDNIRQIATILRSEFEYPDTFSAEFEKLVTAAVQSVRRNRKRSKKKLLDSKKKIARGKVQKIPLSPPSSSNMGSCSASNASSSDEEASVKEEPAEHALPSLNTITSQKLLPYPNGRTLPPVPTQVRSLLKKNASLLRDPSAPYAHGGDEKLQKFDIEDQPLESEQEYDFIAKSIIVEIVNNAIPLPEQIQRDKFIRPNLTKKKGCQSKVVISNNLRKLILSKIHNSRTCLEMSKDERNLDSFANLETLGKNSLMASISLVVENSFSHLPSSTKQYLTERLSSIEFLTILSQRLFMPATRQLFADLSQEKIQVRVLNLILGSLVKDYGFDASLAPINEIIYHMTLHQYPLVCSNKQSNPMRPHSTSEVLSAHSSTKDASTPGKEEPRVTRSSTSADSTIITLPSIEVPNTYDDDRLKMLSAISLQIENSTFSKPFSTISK
# Assay: PBM E-score (8-mer binding enrichment) (E-score (-0.5 to 0.5)); higher = stronger / more preferred TF binding
# Conditions: protein concentration: 200 nM; construct: GST-full length
# Procedure: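 Universal 'all 10-mer' protein binding microarrays (Agilent AMADID 015681) probed with GST-tagged S. cerevisiae TFs (full-length or DBD) made by in vitro transcription/translation (PURExpress), about 100-200 nM. Bound TF was detected with fluorescent anti-GST. Each ungapped 8-mer (which stands for itself and its reverse complement) is scored by the PBM enrichment score (E-score), a modified Wilcoxon-Mann-Whitney statistic from -0.5 to +0.5, computed with the Universal PBM Analysis Suite. Scale: above 0.35 generally sequence-specific binding.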
row,Sequence,PBM E-score
1,ACGAATCA,0.404
2,GCTCGCAC,-0.24
3,CCGGTGAG,0.0747
4,CCGGGTAA,-0.0414
5,GATTCAGA,0.389
6,CACTACCC,0.00286
7,AGTCAGCA,0.455
8,CCTTCGGC,-0.197
9,AGACTCTG,0.301
10,ACCTTGAA,0.0165
11,AGCCTAGC,-0.166
12,AAAGAGTA,0.0885
13,AGTCGTCC,0.364
14,TATTAACA,0.0799
15,TGTATCAA,0.187
16,CGACTGCA,0.253
17,AGGGTACT,-0.144
18,GACCTTTA,-0.0143
19,ACTTAGTA,0.162
20,CGATAGCC,-0.0746
21,CTGACTTC,0.392
22,TACTACAA,0.119

row,Sequence,PBM E-score
1,CGAGAGAC,0.0137
2,ATGAATCC,0.253
3,GTAGTCAC,0.479
4,AGTCACAA,0.46
5,AGAGTCCC,0.0408
6,AGGACTTC,0.201
7,GGTCAGCA,-0.0951
8,ACTCATTA,0.372
9,CGTCAAAG,0.0679
10,AATGGACC,0.0237
11,CTATCCGC,0.00533
12,CCATAGCC,-0.0772
13,AACGACTG,0.133
14,AGTGACTA,0.469
15,ACTCAGGC,0.331
16,GTTAATAA,0.117
17,CCATTACG,-0.038
18,AAGTCATA,0.46
19,GAATGCTA,-0.277
20,TACTCATA,0.343
21,ACCGGAAG,-0.0509
22,GCTACGAA,-0.0422

row,Sequence,PBM E-score
1,ATCATGAG,0.34
2,ATGTCATA,0.013
3,CGGTGCAG,-0.0907
4,CCTCACCA,-0.134
5,ATGATTCG,0.437
6,AATGACTG,0.441
7,AATACGCT,-0.136
8,AAGGGGCC,-0.145
9,ACATGAGC,0.046
10,ATCCGGGA,-0.104
11,CGTGCACG,0.0709
12,GCTAATCA,0.372
13,AGTGACTG,0.403
14,ACTTAGTC,0.435
15,ATACTCTC,0.00838
16,CAGTCGCC,0.254
17,CGCAATCA,0.302
18,AGGACTAG,0.275
19,CAGTAGTA,0.111
20,GACTTAAA,0.325
21,AGTCAGGC,0.449
22,AAAGAGCA,-0.0916

row,Sequence,PBM E-score
1,CGGAGTTA,-0.0037
2,AGCGACCC,-0.196
3,GGACGTAC,-0.0832
4,AACTTCCG,0.0922
5,ACAGTCTC,0.146
6,ATTGAGTG,0.149
7,ACCGGCGG,-0.156
8,CCACTCTA,0.0684
9,AACTCTCA,0.0457
10,CAGTGGTC,0.0376
11,ACCAGCGC,-0.221
12,CATGAATC,0.423
13,AAACGGTA,0.0163
14,CTGAGTGC,-0.0835
15,CGAGACGA,-0.0652
16,ACTGCGTA,0.0638
17,AATTCAAC,-0.0608
18,CAGAAGTC,0.293
19,AGTGACAC,-0.0262
20,CTCAGTCC,0.255
